According to ChEMBL document CHEMBL3433997, “St. Jude Leishmania screening dataset” (2016):

Assays:
Type in all cases: functional
[1] = biological target: Solute carrier family 2, facilitated glucose transporter member 1 (Homo sapiens) (UniProt P11166); assay: ST_JUDE_LEISH: Cytotoxicity at 2uM final concentration against transgenic Leishmania Mexicana promastigotes LmGLUT1 that are glucose transport deficient and complemented with the human glucose transporter GLUT1. Activity is measured by DNA content using SYBR green in vitro
Sequence of Solute carrier family 2, facilitated glucose transporter member 1 (Homo sapiens) (P11166 whole entry): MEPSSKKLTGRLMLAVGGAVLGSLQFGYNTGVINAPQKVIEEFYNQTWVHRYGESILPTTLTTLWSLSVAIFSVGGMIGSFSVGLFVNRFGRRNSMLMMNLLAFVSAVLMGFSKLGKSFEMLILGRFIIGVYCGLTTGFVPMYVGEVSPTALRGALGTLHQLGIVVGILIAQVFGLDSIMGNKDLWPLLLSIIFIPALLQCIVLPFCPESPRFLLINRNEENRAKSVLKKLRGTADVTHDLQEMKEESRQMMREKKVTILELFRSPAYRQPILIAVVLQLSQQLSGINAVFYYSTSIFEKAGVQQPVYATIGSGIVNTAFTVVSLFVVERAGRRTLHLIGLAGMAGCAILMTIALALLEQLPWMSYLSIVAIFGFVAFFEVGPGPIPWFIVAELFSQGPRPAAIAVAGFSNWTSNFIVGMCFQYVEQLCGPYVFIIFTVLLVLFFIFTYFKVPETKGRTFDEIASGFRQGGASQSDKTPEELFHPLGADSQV

[2] = biological target: Hexose transporter 1 (Plasmodium falciparum) (UniProt O97467); assay: ST_JUDE_LEISH: Cytotoxicity at 2uM final concentration against transgenic Leishmania Mexicana promastigotes LmPfHT that are glucose transport deficient and complemented with the Plasmodium falciparum hexose transporter. Activity is measured by DNA content using SYBR green in vitro
[3] = biological target: Glucose transporter (Leishmania mexicana) (UniProt O61059); assay: ST_JUDE_LEISH: Cytotoxicity at 2uM final concentration against transgenic Leishmania Mexicana promastigotes LmGT2 that are glucose transport deficient and complemented with the L. Mexicana glucose transporter 2. Activity is measured by DNA content using SYBR green in vitro

Compound | inhibition [1] [%] | inhibition [2] [%] | inhibition [3] [%]
CC(CN1CCN(C)CC1)C(=O)Nc1cccc(-c2ccc(-c3nc4ccccc4[nH]3)cc2)c1 (centres undefined) | 0.63 | 1.17 | -1.58
CC(C)(C)c1cc(C(=O)N2CCN(c3cnccn3)CC2)n(Cc2ccccc2)n1 | 4.57 | 4.68 | 4.9
NC(=O)c1cnc2cc(-c3ccncc3)cc(Nc3ccc(NC(=O)C4CCCCC4)cc3)c2c1 | 2.17 | 2.89 | 1.29
COc1ccccc1NC(=O)Nc1ccc(-c2ccc(-c3nc4cccc(C)c4[nH]3)s2)cc1 | 3.53 | 1.17 | 1.64
CCCCCOc1ccc(C(=NC)N(CCCCC)CCCCC)c2ccccc12 | 5.37 | 10.9 | 7.32
CN(C)C(=O)O[C@@H]1CN[C@H](C#Cc2cc3ncnc(Nc4ccc5c(cnn5Cc5cccc(F)c5)c4)c3s2)C1 | 10.1 | 9.66 | 10.1
N#CC(c1cccc(Cl)c1)c1ccc2c(C(F)(F)F)cc(C(F)(F)F)nc2n1 (centres undefined) | 9.02 | 7.47 | 6.02
O=C(Nc1ccc2c(c1)CN(Cc1ccc(N3CCCC3)o1)CCC2)c1ccoc1 | 19.8 | 12.8 | 2.73
CC(C)N1CCN(C(=O)c2ccc(CNCCCN3CCN(c4cccc(Cl)c4Cl)CC3)s2)CC1 | 1.17 | 1.06 | -0.54
Cc1cc(NCCc2ccccc2)nc(NC(=N)Nc2ccccc2Cl)n1 | 9.69 | 7.74 | 7.34
CN1CCCC(CN2CCN(Cc3cccc(-c4ccc(-c5nc6ccccc6[nH]5)s4)c3)CC2)C1 (centres undefined) | 7.08 | 6.85 | 3.05
N#Cc1ccc2c(c1)CN(C1CCC(NC(=O)C3=Cc4cc(Cl)ccc4OC3)CC1)CCC2 (centres undefined) | 8.34 | 6.19 | 5.6
FC(F)(F)c1cccc2c(NN=Cc3ccccc3)ccnc12 | 2.7 | 2.21 | 1.42
CCCCCn1c(Sc2ccc(C#N)c([N+](=O)[O-])c2)nnc1-c1cc(OC)cc(OC)c1 | 13 | 10.4 | 9.25
COc1ccccc1Nc1nc(C)cc(NCc2ccc(-n3ccnc3)cc2)n1 | 8.92 | 7.52 | 3.48
CCCN(Cc1nnc(-c2cccs2)o1)C(=O)CSc1nnnn1-c1ccc(C)c(C)c1 | 12.1 | 11.8 | 9.19
NC1=NC2(CCCCC2)N(OCCCCCCCCNc2nc(N)nc(N)n2)C(N)=N1 | 4.34 | 5.05 | 5.12

Compound | inhibition [1] [%] | inhibition [2] [%] | inhibition [3] [%]
C=CCNC(=O)CCCNC(=N)N | 1.5 | 1.22 | -0.35
CCN(CC)c1nc(-c2ccccc2)cc(-c2ccccc2)c1C#N | 1.31 | 1.62 | -0.21
COc1cc(Cc2cnc(N)nc2N)cc(OC)c1OCCCCC(=O)O | -0.54 | 0.53 | 0.75
CC(=O)Nc1nc(C(=O)Nc2cccc(-c3ccc4c(cnn4CC4CC4)c3)c2)cs1 | 1.74 | 1.84 | 2.13
O=C(Cc1cccc(OCCCN(Cc2cccc(C(F)(F)F)c2Cl)CC(c2ccccc2)c2ccccc2)c1)NCc1ccco1 | -1.28 | 2.42 | -2.47
O=[N+]([O-])c1ccc(N/C(=N\c2ccccc2Br)NCCOc2ccccc2)c(O)c1 | 0.7 | -0.42 | -2.35
CCCCCCCCNCC(O)c1cc(-c2ccc(Cl)cc2)nc2cc(C)ccc12 (centres undefined) | 3.01 | -0.38 | -1.09
CCOC(=O)NCC(=O)Nc1cccc(-c2cccc(-c3nc4cccc(C)c4[nH]3)c2)c1 | 1.11 | 1.64 | 1.12
C=CCn1ccc2c3c(N)nc(N)nc3ccc21 | 66 | 79.6 | 44.1
Cn1nc(-c2ccc(CNC3CCc4ccccc43)cc2)c2cnc(NCCN3CCCC3)nc21 (centres undefined) | 2.93 | 3.09 | 0.03
c1cncc(NCc2ccc(-c3cc4ccncc4cc3OC3CCNCC3)s2)c1 | 4.74 | 5.2 | 4.54
CC1CCCCC1N(C)C1CCN(CCCNC(=O)C=Cc2cccc(C(F)(F)F)c2)CC1 (centres undefined) | 4.22 | 2.29 | 1.79
CCN(CC)CCN(Cc1ccc(-c2ccc(Cl)cc2)cc1)C(=O)Cn1cc(CN(C)C)c(=O)nc1SCc1ccc(F)cc1 | 0.45 | 0.54 | 1.16
Cn1nc(-c2ccc(NC(=O)Nc3cc(C(F)(F)F)cc(C(F)(F)F)c3)c(F)c2)c2cnc(NCCN3CCOCC3)nc21 | 2.68 | 2.48 | 3.49
O=C(/C=C/c1ccc(Cl)c(Cl)c1)N1CCC(CCN2CCC(c3c[nH]c4cnccc34)CC2)CC1 | 16 | 11.9 | 5.81
CCOCc1cn(CC(=O)c2ccc(-c3ccccc3)cc2)c(C)nc1=N | -1.07 | -0.82 | -0.84
